FBPA Giardia inh – qHTS Assay for Inhibitors of Fructose-1,6-bisphosphate Aldolase from Giardia Lamblia | A8B2U2 | purified Giardia FBPA | Potency, µM (highest dose often 59.6 µM), without a hit: at the highest dose activity, negative = inhibition, most hits filed as inhibitors | 290,000 compounds, 0.71% hits | AID 2451, 2010; note: potency is the fitted concentration of half-maximal effect; nearly all actives have a fitted effect of over 55% in size
Target sequence (A8B2U2 whole entry, looked up): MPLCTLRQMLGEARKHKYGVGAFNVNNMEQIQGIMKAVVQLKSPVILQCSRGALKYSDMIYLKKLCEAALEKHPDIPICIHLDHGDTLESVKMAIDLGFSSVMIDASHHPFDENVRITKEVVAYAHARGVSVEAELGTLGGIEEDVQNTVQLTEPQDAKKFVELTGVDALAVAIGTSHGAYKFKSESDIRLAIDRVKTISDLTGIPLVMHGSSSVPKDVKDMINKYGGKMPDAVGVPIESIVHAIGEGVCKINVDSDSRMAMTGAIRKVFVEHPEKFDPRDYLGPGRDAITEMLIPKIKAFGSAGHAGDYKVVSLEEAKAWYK
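Giardia FBPA (40 nM reagent) was preincubated 10 min at RT with compound (up to 57.5 uM final), then substrate plus GAPDH/TPI/NAD/arsenate coupling system with diaphorase/resazurin was added; resorufin fluorescence (525/598 nm) was read after 20 min.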
FMDV antiviral – High Throughput Screening for Foot and Mouth Disease Virus Antivirals. FMDV antiviral cell-based qHTS. Potency, µM (series often up to 57.9 µM), inactives show at the top dose activity change, negative = inhibition, actives largely listed as inhibitors. 410,000 compounds, 1.2% hits. AID 1159524, 2015; calls by dose curve; tested in HEK293T cells; note: read-out not given here; potency is the fitted concentration of half-maximal effect; nearly all actives have a fitted effect of over 45% in size
HCMV inh – qHTS Assay for inhibitors of the human cytomegalovirus (HCMV); HFF cells, HCMV-luciferase reporter, 72 h; active compounds read low; activity change, negative = inhibition, % at 57.5 µM; 410,000 compounds, 4.5% hits; in the data active = activity change below about -60%; inconclusive = no clear call, values can overlap the other calls; inactive = above about -39%
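Inhibition of viral replication was scored as loss of reporter luminescence in HFFs infected with HCMV-luciferase (MOI 1 PFU/cell) for 72 h; compounds tested at 2 doses, normalized to buffer and Salinomycin controls.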
Sm TGR inh – qHTS Assay for the Inhibitors of Schistosoma Mansoni Peroxiredoxins; Schistosoma mansoni thioredoxin glutathione reductase (TGR), Q962Y6; Potency, µM (top dose mostly 114 µM), inactives show at the top dose activity change, negative = inhibition, usual class: inhibitors; 360,000 compounds, 3% hits; purified TGR, DTNB reduction, TNB absorbance 405 nm; note: potency is the fitted concentration of half-maximal effect; nearly all actives have a fitted effect of over 60% in size
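Kinetic colorimetric format: TGR-catalysed, NADPH-driven DTNB reduction monitored via TNB absorbance. Enzyme dispensed at 20 nM; compound exposure 15 min at room temperature before reaction start.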
Tb PYK inh – qHTS of Trypanosoma Brucei Inhibitors; pyruvate kinase (Trypanosoma brucei), Q57TT1; TbPYK enzyme, Kinase-Glo Plus ATP luminescence, 45 min; Potency, µM (highest dose often 76.8 µM), for the others: at the highest dose activity, negative = inhibition, usual class: inhibitors; 410,000 compounds, 0.12% hits; AID 624173, 2012; note: potency is the fitted concentration of half-maximal effect; nearly all actives have a fitted effect of over 50% in size
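Enzyme and substrate buffer are dispensed first and compound is pin-transferred. ADP at 130 uM final then starts the reaction, which runs 45 min at room temperature. Detection reagent is added for 10 min before luminescence is imaged.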
RE007 growth inh – qHTS Assay for Inhibitors of the HIV-1 protein Vpr; 360,000 compounds, 0.21% hits; S. pombe RE007 Vpr strain, BacTiter-Glo ATP luminescence, 24 h; AID 651644, 2012; Potency, µM (titrated, usually from 92.2 µM), for the others: at the top dose activity change, negative = less growth, usual class: inhibitors; active = well fitted falling curve with a large enough effect; inconclusive = small, poorly fitted or top-dose-only effect; inactive = no such curve, though single readings can be large or run the other way; note: potency is the fitted concentration of half-maximal effect; nearly all actives have a fitted effect of over 50% in size
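Fission yeast strain RE007, carrying one chromosomally integrated HIV-1 vpr copy, was seeded at OD 0.01 in PMG+AL medium with 23 nL pinned compound. After 24 h at 30 °C and 99% humidity, viability was read by BacTiter-Glo luminescence.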
Numbers without * were called inactive; u = inconclusive; x = not tested or not shown; + = active, no number; [ ] = remark or other dose. Most compounds without a hit are left out; they make up all but 7.7% or so of the library. Unless noted, calls come from the whole dose curve; as a rule, active = well fitted curve in the direction sought with a large enough effect; inconclusive = small, poorly fitted or top-dose-only effect, or another doubt; inactive = no such curve, though single readings can be large; an effect the other way counts as inactive or inconclusive. % is set by controls: 0 for no effect and ±100 for the full control effect.

SMILES | FBPA Giardia inh | FMDV antiviral | HCMV inh | Sm TGR inh | Tb PYK inh | RE007 growth inh
CCOC(=O)C(CC)Sc1ccc2nnc(CCNS(=O)(=O)c3ccccc3)n2n1 (centres undefined) | 1% | 1% | -103* | -5% | -4% | -10%
CCCCc1ccc(NC(=O)CSc2nc(=O)n3cc(C)ccc3n2)cc1 | x | -29% | -67* | 7% | -1% | 4%
CC(C)N(C[C@@H]1CSCCS(=O)(=O)N1)C(C)C | x | x | 0 | x | x | x
O=C(Cn1cc(SCc2ccccc2Cl)c2ccccc21)N1CCCCCC1 | x | -7% | 43 | 0% | -10% | x
NC(N)=N/N=C/c1ccc(OS(=O)(=O)c2ccccc2)cc1 | 1% | -24% | -82* | 4% | 1% | 7%
Cc1ccc(NC(=O)C2CC(=O)Nc3ncnn32)c(C)c1 (centres undefined) | -1% | 8% | 1 | 56µM* | 1% | 8%
CC(C)(C)n1ncc2c(=O)n(CC(=O)OCc3ccccc3)cnc21 | 3% | 14µM* | u | 3% | -4% | -8%
Nc1c(C(=O)NCc2ccco2)c2nc3ccccc3nc2n1CCN1CCCCC1 | -6% | x | -68* | -18% | -2% | 0%
CCN1CCN(Cc2ccc(NC(=O)c3cc(NC(=O)c4cc(C)on4)cc(OC)c3)cc2C(F)(F)F)CC1 | -9% | u | -29 | 1% | 1% | 10%
CCOc1ccc(Cl)cc1S(=O)(=O)N1CCC(C(=O)NCc2ccccn2)CC1 | 7% | 6% | 26 | -14% | -6% | -14%
COc1ccccc1OCC#CCN1CCCC1 | u | -2% | 27 | x | 0% | -8%
CN(Cc1ccc2c(c1)CN(C(=O)c1cccc(N(C)C)c1)CCO2)Cc1cc(C2CC2)n[nH]1 | x | -25% | x | x | x | x
N#CC(c1ccccc1)(c1ncc(C(F)(F)F)cc1Cl)N1CCOCC1 (centres undefined) | -8% | -10% | -17 | 9% | 0% | -4%
COc1cc(/C=N/N2C(C)CCCC2C)cc(OC)c1O (centres undefined) | -4% | -7% | -7 | 45µM* | -5% | 4%
Cc1[nH]n2c(=O)cc(-c3ccccc3Cl)nc2c1-c1ccccc1 | x | -23% | -94* | -2% | 5% | x
COc1ccc(C(=O)NCc2c(C)nn(Cc3ccccc3)c2C)cc1S(=O)(=O)N1CCOCC1 | x | -14% | -101* | -12% | 1% | 3%
COc1ccc(CN(C)CC(=O)Nc2ccc(SC(F)F)cc2)cc1OC | 1% | 18µM* | -3 | -1% | 4% | 10%
COCCNC(=O)CCCn1c(SCC(=O)Nc2cccc(C)c2)nc2c(sc3ccccc32)c1=O | x | -9% | u | -1% | -8% | x
COc1cccc(/C=C/c2nc(C#N)c(N3CCN(C)CC3)o2)c1 | x | 6% | -3 | 33% | -3% | x
CCCc1cc(=O)oc2c3c(ccc12)OCN(Cc1ccccc1OC)C3 | x | -17% | 4 | -2% | 0% | x
Cc1ccc(C)c(NC(=O)Cn2cc(S(=O)(=O)c3ccc(F)cc3)c(=O)c3cc(F)ccc32)c1 | x | -4% | -2 | 5% | -1% | x
CCN1c2ccccc2-c2nc(SCC(=O)NCc3ccccc3)ncc2S1(=O)=O | x | 0% | -29 | 5% | 0% | x
O=C(CCN1C(=O)/C(=C/c2ccccc2)SC1=S)N1CCCCCC1 | 0% | -26% | -97* | -4% | -2% | 13%
CC(C)(C)Cc1c(-c2ccc(C#N)cc2)nc2c(Cl)cc(C(F)(F)F)cn12 | x | u | -83* | x | 2% | 35%
COc1ccc(-n2c(N)c(C(=O)NCc3ccco3)c3nc4ccccc4nc32)cc1OC | u | -10% | -81* | 40µM* | 4% | 1%
SMILES | FBPA Giardia inh | FMDV antiviral | HCMV inh | Sm TGR inh | Tb PYK inh | RE007 growth inh
O=C(CN1CCN(Cc2ccccc2)CC1)N/N=C/c1ccc(Br)s1 | 7% | -14% | -107* | -25% | 3% | -5%
COC(=O)C1=C(c2ccc(C(C)=O)cc2)C[C@@H]2CC[C@H]1N2C(=O)NCC1CC1 | x | -13% | x | 22µM* | 0% | 14%
CC(C)NC(=O)c1csc(C(O)c2cccc(N(C)C)c2)n1 (centres undefined) | x | x | -75* | x | x | x
O=C(CCC(=O)N1CC2CCCN2c2ccccc21)NCc1ccc(Cl)cc1 (centres undefined) | x | -19% | 3 | 7% | -7% | x
CCOc1ccc(N(C)S(=O)(=O)c2ccc(C)c(C(=O)N3CCN(Cc4ccc5c(c4)OCO5)CC3)c2)cc1 | x | 22µM* | -24 | x | 0% | 15%
CCn1cc(C(=O)NCCc2ccc(C)cc2)c(=O)c2cc(S(=O)(=O)N3CCCCC3)ccc21 | x | -27% | 18 | 11% | 0% | x
COc1ccc(/C=C2\SC(=S)N(CCC(=O)N3CCCCC3)C2=O)cc1 | 0% | 0% | -20 | -16% | -4% | 7%
COc1ccc(-c2cc(C(=O)NCc3ccc(F)cc3)no2)cc1 | x | -5% | 20 | 12% | 3% | x
Oc1ccccc1-c1cc(C(F)(F)C(F)F)nc(-c2ccccc2)n1 | -2% | 0% | -12 | 89µM* | 0% | 8%
Cc1ccc(CCNC(=O)c2cn(C)c3ccc(S(=O)(=O)N4CCCCC4)cc3c2=O)cc1 | x | 0% | -2 | 22µM* | -3% | x
CC1=Nc2cc(C(=O)NC3CCCCC3)ccc2Sc2ccc(Cl)cc21 | x | -20% | -87* | -6% | 0% | x
CCn1c(SCC(=O)Nc2cc(C)ccc2F)nnc1-c1ccccc1O | x | u | -38 | 5% | -5% | x
CC(C)NC(=O)NS(=O)(=O)c1cnccc1NC1CC2CCC1C2 (centres undefined) | 6% | -1% | -22 | 0% | -10% | -5%
Nc1c(N(Cc2ccccc2)C(=O)COc2cccc(Cl)c2)c(=O)[nH]c(=O)n1Cc1ccccc1 | x | u | -78* | 3% | 4% | 3%
COc1ccccc1C1C=C(c2ccc(Cl)cc2)Nc2nc(N3C(=O)CCC3=O)nn21 (centres undefined) | -12% | -26% | 24 | 0% | 5% | -5%
O=[N+]([O-])c1ccccc1-c1cc(-c2ccccc2)on1 | x | x | 57 | x | x | x
Cn1c(=O)oc2cc(NC(=O)CCl)ccc21 | -9% | u | -106* | 10µM* | 2% | 13%
Cc1ccc(N(CC(=O)N/N=C/c2ccco2)S(=O)(=O)c2ccccc2)cc1 | -2% | 15% | u | 25µM* | 0% | 6%
